Inconclusive results are not listed. Unmarked numbers belong to inactive results. Active and inactive are the calls of the source. Calls come from the whole dose curve; as a rule, active = well fitted inhibition curve with a large enough effect; inconclusive = small, poorly fitted or top-dose-only effect; inactive = flat fitted curve, though single readings scatter.
The compounds below were run against Voltage-gated inwardly rectifying potassium channel KCNH2 (Homo sapiens) (UniProt Q12809) (assay: qHTS Assay for Small Molecule Inhibitors of the Human hERG Channel Activity (AID 588834;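 note: lower thallium flux fluorescence means stronger hERG block; nearly all actives have a fitted effect of over 50% in size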; for activity change, negative = inhibition: top concentration of the series differs between compounds)). Details: U2OS BacMam hERG, FluxOR thallium flux fluorescence; series mostly up to 46.1 µM; activity change, negative = inhibition: at the top concentration.
Sequence of Voltage-gated inwardly rectifying potassium channel KCNH2 (Homo sapiens) (Q12809 whole entry, looked up): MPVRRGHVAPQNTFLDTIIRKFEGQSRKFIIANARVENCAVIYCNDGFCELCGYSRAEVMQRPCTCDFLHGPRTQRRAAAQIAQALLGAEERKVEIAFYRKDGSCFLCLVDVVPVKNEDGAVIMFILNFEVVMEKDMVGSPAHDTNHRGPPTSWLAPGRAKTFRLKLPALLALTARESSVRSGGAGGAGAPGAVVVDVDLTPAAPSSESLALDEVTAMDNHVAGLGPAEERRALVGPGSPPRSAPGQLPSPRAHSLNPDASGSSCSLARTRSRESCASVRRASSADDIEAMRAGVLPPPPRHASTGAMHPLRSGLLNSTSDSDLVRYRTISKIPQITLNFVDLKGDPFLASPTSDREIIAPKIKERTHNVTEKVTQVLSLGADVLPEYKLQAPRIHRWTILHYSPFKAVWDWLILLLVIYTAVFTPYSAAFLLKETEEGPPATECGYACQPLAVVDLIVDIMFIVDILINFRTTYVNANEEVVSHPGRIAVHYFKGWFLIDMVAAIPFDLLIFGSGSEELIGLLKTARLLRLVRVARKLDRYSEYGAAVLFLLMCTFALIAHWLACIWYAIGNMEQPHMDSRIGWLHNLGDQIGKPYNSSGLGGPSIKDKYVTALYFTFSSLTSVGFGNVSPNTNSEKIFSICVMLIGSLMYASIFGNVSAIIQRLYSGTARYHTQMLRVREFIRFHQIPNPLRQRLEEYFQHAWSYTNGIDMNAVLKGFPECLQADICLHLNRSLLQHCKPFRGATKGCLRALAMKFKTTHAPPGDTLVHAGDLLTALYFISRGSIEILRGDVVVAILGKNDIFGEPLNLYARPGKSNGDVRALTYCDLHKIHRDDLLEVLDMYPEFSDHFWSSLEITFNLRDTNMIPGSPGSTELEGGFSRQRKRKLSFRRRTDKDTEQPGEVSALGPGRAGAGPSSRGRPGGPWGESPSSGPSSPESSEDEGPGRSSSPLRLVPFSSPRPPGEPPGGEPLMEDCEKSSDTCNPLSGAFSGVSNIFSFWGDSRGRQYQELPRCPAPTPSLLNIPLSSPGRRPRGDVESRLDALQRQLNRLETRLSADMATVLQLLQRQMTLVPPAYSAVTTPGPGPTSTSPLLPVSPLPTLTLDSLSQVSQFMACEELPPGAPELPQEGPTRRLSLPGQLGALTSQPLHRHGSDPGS
Summary of the method: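 Thallium-flux (FluxOR) read-out on FDSS: fluorescence read 10 s before and 2 min after stimulation buffer. hERG-BacMam-transduced U2OS cells, compound exposure about 10 min. AC50 by standard Hill equation.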
With `CCN(CC)CCOc1ccccc1OC` the “activity change, negative = inhibition” value was 3.4%.
With `FC(F)(F)COCC(F)(F)F` the “activity change, negative = inhibition” value was 2.48%.
In the case of `CCCCCCOC(=O)c1cccnc1`, the “activity change, negative = inhibition” value is reported as -6.71%.
In the case of `O=C(c1cc2ccccc2o1)N1CCN(Cc2ccccc2)CC1`, the “activity change, negative = inhibition” value is reported as -21.5%.
For `CCOC(=O)Cc1ccc(-c2ccccc2)cc1`, the “activity change, negative = inhibition” value was -17%.
In the case of `CC1CC(O)CC(C)(C)C1` (stereo not drawn), the “activity change, negative = inhibition” value is reported as 5.61%.
With `O=C1c2ccccc2C(=O)C1c1ccc(Cl)cc1` the “activity change, negative = inhibition” value was 3.1%.
With `c1ccc(-n2cnnn2)cc1` the “activity change, negative = inhibition” value was 24.4%.
In the case of `CO[C@@]1(NC(=O)C2SC(=C(C(N)=O)C(=O)O)S2)C(=O)N2C(C(=O)O)=C(CSc3nnnn3C)CS[C@@H]21` (stereo partly drawn), the Potency is reported as 7.08 µM (active).
In the case of `CN1CCC(OC(=O)C(Oc2ccc(Cl)cc2)Oc2ccc(Cl)cc2)CC1`, the Potency is reported as 1 µM (active).
With `CC(/C=C/C=C(\C)C(=O)O[C@@H]1O[C@H](CO[C@@H]2O[C@H](CO)[C@@H](O)[C@H](O)[C@H]2O)[C@@H](O)[C@H](O)[C@H]1O)=C\C=C\C=C(C)\C=C\C=C(/C)C(=O)O[C@@H]1O[C@H](CO[C@@H]2O[C@H](CO)[C@@H](O)[C@H](O)[C@H]2O)[C@@H](O)[C@H](O)[C@H]1O` the “activity change, negative = inhibition” value was 2.66%.
In the case of `COC(=O)CC[C@H](N)C(=O)O`, the “activity change, negative = inhibition” value is reported as 14.3%.
With `NS(=O)(=O)c1cc2c(cc1Cl)NC(Cc1ccccc1)NS2(=O)=O` (stereo not drawn) the “activity change, negative = inhibition” value was 0.179%.
`CC(C)CCC[C@@H](C)[C@H]1CC(=O)C2=C3CC[C@H]4C[C@@H](O)CC[C@]4(C)[C@H]3CC[C@@]21C` was tested, and the “activity change, negative = inhibition” value was -27.1%.
`COc1ccc2cc([C@H](C)CO)ccc2c1` was tested, and the “activity change, negative = inhibition” value was 6.8%.
With `Cn1nnnc1SCC1=C(C(=O)O)N2C(=O)[C@@H](NC(=O)[C@H](O)c3ccccc3)[C@H]2SC1` the “activity change, negative = inhibition” value was 6.43% [at 20.6 µM].
`CN[C@@H]1[C@@H](O[C@H]2O[C@H](CO)[C@@H](N)[C@H](O)[C@H]2O)O[C@H]2C[C@@H](N)[C@@H](O[C@H]3[C@H](O)[C@@H](O)[C@H](N)C[C@@H]3N)O[C@@H]2[C@@H]1O` was tested, and the “activity change, negative = inhibition” value was 2.33% [at 20.6 µM].
In the case of `CO/N=C(\C(=O)N[C@@H]1C(=O)N2C(C(=O)[O-])=C(C[n+]3ccc(N)n3CCO)CS[C@H]12)c1csc(N)n1`, the “activity change, negative = inhibition” value is reported as 13.6%.
For `O=C(O)CCC(=O)c1ccc(-c2ccccc2)cc1`, the “activity change, negative = inhibition” value was 2.78% [at 20.6 µM].
`CN[C@H](CC(C)C)C(=O)N[C@H]1C(=O)N[C@@H](CC(N)=O)C(=O)N[C@H]2C(=O)N[C@H]3C(=O)N[C@H](C(=O)N[C@@H](C(=O)O)c4cc(O)cc(O)c4-c4cc3ccc4O)[C@H](O)c3ccc(c(Cl)c3)Oc3cc2cc(c3O[C@@H]2O[C@H](CO)[C@@H](O)[C@H](O)[C@H]2O[C@H]2C[C@](C)(N)C(O)[C@H](C)O2)Oc2ccc(cc2Cl)[C@H]1O` (stereo partly drawn) was tested, and the “activity change, negative = inhibition” value was 8.77%.
With `C=O` the “activity change, negative = inhibition” value was 10.7%.
With `COc1cc(S(C)=O)ccc1-c1nc2ncccc2[nH]1` (stereo not drawn) the “activity change, negative = inhibition” value was 2.3%.
For `[O]=[Bi][O][Bi]=[O]`, the “activity change, negative = inhibition” value was -2.04%.
With `c1ccc2c(c1)OCC(CN1CCCCC1)O2` (stereo not drawn) the “activity change, negative = inhibition” value was 5.51%.
In the case of `C=CC[N@@+]12CC[C@@]34c5ccccc5N5/C=C6/[C@H]7C[C@H]8[C@@]9(CC[N@@+]8(CC=C)C/C7=C/CO)c7ccccc7N(/C=C(/[C@@H](C[C@@H]31)/C(=C\CO)C2)[C@H]54)[C@@H]69`, the “activity change, negative = inhibition” value is reported as 5.19% [at 20.6 µM].
In the case of `NC(N)=NCC1COc2ccccc2O1` (stereo not drawn), the “activity change, negative = inhibition” value is reported as -15.6%.
With `CCN1C(=O)NC(c2ccccc2)C1=O` (stereo not drawn) the “activity change, negative = inhibition” value was -4.23% [at 20.6 µM].
For `CC(=O)Oc1cccc(C(=O)O)c1OC(C)=O`, the “activity change, negative = inhibition” value was 0.118%.
For `O=C(NNCNNC(=O)c1ccncc1)c1ccncc1`, the “activity change, negative = inhibition” value was 9.18%.
For `CN1C(=O)OC(C)(C)C1=O`, the “activity change, negative = inhibition” value was 8.89% [at 20.6 µM].
`C[C@H](O)CN(C)C` was tested, and the “activity change, negative = inhibition” value was 23.2%.
For `Cc1ccc(C(C)(C)c2ccc(C)cc2)cc1`, the “activity change, negative = inhibition” value was -27.3%.
With `CC12CCC(C1)C(C)(C)C2=O` (stereo not drawn) the “activity change, negative = inhibition” value was 2.18%.
In the case of `CCCC(CCC)C(=O)OC1C[C@H]2CC[C@@H](C1)[N+]2(C)C` (stereo partly drawn), the “activity change, negative = inhibition” value is reported as -4.79%.
With `C=N[C@@H](C(=O)N[C@@H]1C(=O)N2[C@@H]1SC(C)(C)[C@@H]2C(=O)O)c1ccccc1` the “activity change, negative = inhibition” value was 10.4%.
In the case of `CC(C)(CO)[C@@H](O)C(=O)NCCCC(=O)O`, the “activity change, negative = inhibition” value is reported as 9.65%.
With `CCCCC/C=C\C/C=C\C/C=C\CCCCC(=O)O` the “activity change, negative = inhibition” value was 12.6%.
`NC[C@@H]1O[C@H](O[C@H]2[C@@H](O)[C@H](O[C@@H]3[C@@H](O)[C@H](N)C[C@H](N)[C@H]3O[C@H]3O[C@H](CO)[C@@H](O)[C@H](O)[C@H]3N)O[C@@H]2CO)[C@H](N)[C@@H](O)[C@@H]1O` was tested, and the “activity change, negative = inhibition” value was -7.02%.

Source: PubChem BioAssay (NCATS)
% is set by controls: 0 for no effect and ±100 for the full control effect; potency is the fitted concentration of half-maximal effect.
